Assay outcomes deposited in PubChem by National Center for Advancing Translational Sciences (NCATS).
Compounds with a hit are over-represented: about 7.4% of the library has one in this group of screens.
Rab9 promoter act: qHTS Assay for Rab9 Promoter Activators. Huh7 Rab9 promoter-luciferase reporter, luminescence, 24 h. Potency, µM (doses to about 9.22 µM), most hits filed as activators. 320,000 tested, 2.8% active; also: nearly all actives have a fitted effect of over 60% in size
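Luminescence read-out: Huh7 cells stably expressing Rab9-luciferase, treated 24 h with compound at 37 °C, then lysed with luciferase reagent for 10 min at ambient before reading.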
FLuc counter: qHTS profiling assay for firefly luciferase inhibitor/activator using purifed enzyme and Km concentrations of substrates (counterscreen for miR-21 project); purified FLuc, Km substrates, luminescence inhibition; Potency, µM (series often up to 57.5 µM), usual class: inhibitors; 360,000 tested, 6.9% active; AID 588342, 2011; also: nearly all actives have a fitted effect of over 55% in size
Target sequence (P08659 whole entry, looked up): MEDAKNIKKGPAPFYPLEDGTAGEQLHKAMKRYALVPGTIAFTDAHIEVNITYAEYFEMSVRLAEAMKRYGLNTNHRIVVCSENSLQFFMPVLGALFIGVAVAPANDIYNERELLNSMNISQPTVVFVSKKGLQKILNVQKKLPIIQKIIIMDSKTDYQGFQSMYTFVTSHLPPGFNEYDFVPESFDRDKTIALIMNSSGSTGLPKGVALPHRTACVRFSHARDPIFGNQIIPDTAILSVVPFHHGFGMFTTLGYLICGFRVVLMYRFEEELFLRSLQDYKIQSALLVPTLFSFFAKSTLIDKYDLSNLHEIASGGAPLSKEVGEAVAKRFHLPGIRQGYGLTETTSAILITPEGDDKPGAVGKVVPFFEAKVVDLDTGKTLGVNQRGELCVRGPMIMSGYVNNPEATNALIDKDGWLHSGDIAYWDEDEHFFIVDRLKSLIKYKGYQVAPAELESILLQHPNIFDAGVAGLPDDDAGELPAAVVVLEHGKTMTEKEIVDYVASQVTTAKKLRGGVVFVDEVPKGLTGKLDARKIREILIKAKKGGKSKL
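Biochemical qHTS of compounds, final roughly 60 µM downward over six points, against 10 nM purified firefly luciferase using Km concentrations of substrates (10 uM D-luciferin, 10 uM ATP) in Tris acetate pH 7.5 buffer; luminescence output.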
ELG1 genotox: qHTS screen for small molecules that induce genotoxicity in human embryonic kidney (HEK293T) cells expressing luciferase-tagged ELG1; HEK293T ELG1-luciferase reporter, luminescence, 16 h; Potency, µM (top dose mostly 46 µM), usual class: activators; 330,000 tested, 1.3% active; also: nearly all actives have a fitted effect of over 60% in size
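DMSO vehicle served as control against compound-treated ELG1-luciferase HEK293T cells; exposure lasted 16 hr at 37 °C and 5% CO2, followed by ONE-Glo luminescence detection after 30 min.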
SMN2 splice up: qHTS Assay for Enhancers of SMN2 Splice Variant Expression. HEK293 SMN2-luciferase splicing reporter, luminescence, 30-36 h. Potency, µM (titrated, usually from 46.1 µM), actives largely listed as activators. 210,000 tested, 2.8% active. AID 1458, 2008; also: nearly all actives have a fitted effect of over 55% in size
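qHTS luciferase splicing reporter: luminescence rises when SMN2 exon 7 is included in transfected HEK293 cells. Compound exposure lasted 30-36 h at 37C, with 4.5 mM final sodium butyrate as control, followed by a ONE-Glo read.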
NPC1 promoter act: qHTS Assay for NPC1 Promoter Activators. Huh7 NPC1 promoter luciferase reporter, 24 h. Potency, µM (titrated, usually from 9.22 µM), hits mostly activators. 320,000 tested, 2.4% active; also: nearly all actives have a fitted effect of over 60% in size
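Luminescence read-out of NPC1 promoter-driven luciferase in stably transfected Huh7 cells; compounds delivered in DMSO and left 24 h at 37C, 5% CO2, qHTS titration format.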
p53 reactivation: qHTS assay for re-activators of p53 using a Luc reporter; H1299 p53-A138V BP100-luciferase reporter, luminescence, 24 h; Potency, µM (highest dose often 92.2 µM), actives largely listed as activators; 320,000 tested, 0.063% active; AID 504706, 2011; also: nearly all actives have a fitted effect of over 45% in size
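p53-null H1299 cells stably carrying temperature-sensitive p53-A138V and a BP100-luciferase reporter were pinned with compounds (4-point, 1:5 series) and held 24 hrs at 37 deg C. Luminescence was read 10 min after detection reagent.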
A number is an active result; [ ] = another dose, or the depositor's remark. Calls follow the shape of the dose curve; as a rule, active = well fitted curve in the direction sought with a large enough effect; inconclusive = small, poorly fitted or top-dose-only effect, or another doubt; inactive = no such curve, though single readings can be large; an effect the other way counts as inactive or inconclusive.

How did COc1cc(C(=O)Oc2ccc3ccc(O)cc3c2)cc(OC)c1OC do in these assays?
Rab9 promoter act: inactive; FLuc counter: inactive; ELG1 genotox: inconclusive; NPC1 promoter act: inactive; p53 reactivation: inactive

How did COc1cccc(-c2nc(-c3cccs3)no2)c1 do in these assays?
Rab9 promoter act: 2.5µM; FLuc counter: 0.27µM; ELG1 genotox: inconclusive; NPC1 promoter act: 2.8µM; p53 reactivation: inconclusive

How did COc1cc(Cl)ccc1OCc1cc(C(=O)N(C)CCc2cnn(C)c2)no1 do in these assays?
Rab9 promoter act: inconclusive; FLuc counter: 12µM; ELG1 genotox: inactive[9.26 µM]; NPC1 promoter act: inconclusive; p53 reactivation: inconclusive

What do the screens show for `COc1ccc(-c2nc(Cn3c(SCc4ccccc4F)nc4ccncc43)c(C)o2)cc1`?
Rab9 promoter act: inactive; FLuc counter: inactive; ELG1 genotox: inconclusive; SMN2 splice up: inactive; NPC1 promoter act: inactive; p53 reactivation: inactive

How did Cc1ccc(-n2[nH]c(C)c(/C=N/Nc3ccc([N+](=O)[O-])cc3[N+](=O)[O-])c2=O)cc1C do in these assays?
Rab9 promoter act: inactive; FLuc counter: 13.5µM; ELG1 genotox: inactive; SMN2 splice up: inactive; NPC1 promoter act: inactive; p53 reactivation: inactive

How did O=C(CCSc1ccccc1)NCCSCc1ccco1 do in these assays?
Rab9 promoter act: inactive; FLuc counter: 19µM; ELG1 genotox: inactive; NPC1 promoter act: inactive; p53 reactivation: inactive

Results for O=C(N/N=C/c1ccc(C(F)(F)F)cc1)c1ccc(O)cc1 ?
Rab9 promoter act: inactive; FLuc counter: 11µM; ELG1 genotox: inactive; SMN2 splice up: inactive; NPC1 promoter act: inactive; p53 reactivation: inactive

Results for O=C(NCCCN1CCOCC1)c1cc(-c2ccc3c(c2)OCO3)nc2ccccc12 ?
Rab9 promoter act: inactive; FLuc counter: inconclusive; ELG1 genotox: inactive; SMN2 splice up: inactive; NPC1 promoter act: inactive; p53 reactivation: inactive

What do the screens show for `Cc1c(NC(=O)/C(C#N)=C/c2ccc(-c3cccc(Cl)c3)o2)c(=O)n(-c2ccccc2)n1C`?
Rab9 promoter act: inactive; FLuc counter: inactive; ELG1 genotox: inactive; SMN2 splice up: inactive; NPC1 promoter act: inactive; p53 reactivation: inactive

Results for CCC(=O)OCC(=O)c1cc(C)n(-c2ccc(Br)cc2)c1C ?
Rab9 promoter act: inactive; FLuc counter: 4.26µM; ELG1 genotox: inactive; SMN2 splice up: inactive; NPC1 promoter act: inactive; p53 reactivation: inactive

How did CCC(=O)Nc1ccccc1C(=O)C(=O)Nc1ccccc1 do in these assays?
Rab9 promoter act: 2.5µM; FLuc counter: inactive; ELG1 genotox: inactive; SMN2 splice up: inconclusive; NPC1 promoter act: inconclusive; p53 reactivation: inactive

How did CCCC(=O)Nc1ccc2c(c1)nc1n2CCN(C2CCCCC2)C1 do in these assays?
Rab9 promoter act: inactive; FLuc counter: inactive; ELG1 genotox: inactive; SMN2 splice up: inactive; NPC1 promoter act: inactive; p53 reactivation: inactive

How did CCc1ccc(NC(=O)Cn2cnc3c(=O)n(C)c(=O)n(C)c32)cc1 do in these assays?
Rab9 promoter act: inactive; FLuc counter: inactive; ELG1 genotox: inactive; SMN2 splice up: inactive; NPC1 promoter act: inactive; p53 reactivation: inactive

What do the screens show for `Cc1ccc2cccc(NC(=O)C(C)Oc3ccc(Cl)cc3Cl)c2n1` (stereo not given)?
FLuc counter: inactive; SMN2 splice up: inactive

Results for O=C(O)c1ccc(N/N=C/C=C/c2ccc([N+](=O)[O-])o2)cc1 ?
Rab9 promoter act: inactive; FLuc counter: 17µM; ELG1 genotox: inactive; NPC1 promoter act: inactive; p53 reactivation: inactive

What do the screens show for `CC(=O)N1CCc2cc(S(=O)(=O)NC(CC(C)C)C(=O)Nc3ccc(C(C)C)cc3)ccc21` (stereo not given)?
FLuc counter: inactive; SMN2 splice up: inactive

What do the screens show for `Cc1ccc2nc(C)c(C(=O)N/N=C/c3ccccc3[N+](=O)[O-])cc2c1`?
Rab9 promoter act: inactive; FLuc counter: 6.75µM; ELG1 genotox: inactive; SMN2 splice up: inactive; NPC1 promoter act: inactive; p53 reactivation: inactive

Results for O=C(O)Cc1sc(-c2ccccc2Cl)nc1-c1ccccc1 ?
Rab9 promoter act: inactive; FLuc counter: 24µM; ELG1 genotox: inactive; SMN2 splice up: inactive; NPC1 promoter act: inactive; p53 reactivation: inactive

What do the screens show for `CC(=O)c1ccc(OCc2cc(C(=O)N(C)C3CCOC3)no2)cc1` (stereo not given)?
Rab9 promoter act: inactive; FLuc counter: inactive; ELG1 genotox: inactive; NPC1 promoter act: inactive; p53 reactivation: inactive

What do the screens show for `CCn1c(SCC(=O)NC(=O)Nc2ccc3c(c2)OCCO3)nnc1-c1cccs1`?
Rab9 promoter act: inactive; FLuc counter: 19µM; ELG1 genotox: inactive; SMN2 splice up: inactive; NPC1 promoter act: inactive; p53 reactivation: inactive

How did CCN(C(=O)/C=C/c1ccc2c(c1)OCO2)c1ccccc1 do in these assays?
Rab9 promoter act: inactive; FLuc counter: inconclusive; ELG1 genotox: inactive; SMN2 splice up: inactive; NPC1 promoter act: inactive; p53 reactivation: inactive

How did COC(=O)c1ccc(C(=O)OC)c(NC(=O)c2c(-c3ccccc3)c(-c3ccccc3)nn(C)c2=O)c1 do in these assays?
FLuc counter: inactive; SMN2 splice up: inactive

What do the screens show for `N#Cc1nc(-c2ccc(Cl)cc2)oc1NCc1ccco1`?
Rab9 promoter act: inconclusive; FLuc counter: inactive[2.3 µM]; ELG1 genotox: inconclusive; SMN2 splice up: inconclusive; NPC1 promoter act: inconclusive; p53 reactivation: inactive

What do the screens show for `O=C1NC(=S)S/C1=C\c1ccc2ccccc2c1`?
Rab9 promoter act: inconclusive; FLuc counter: 9.53µM; ELG1 genotox: inactive; NPC1 promoter act: inactive; p53 reactivation: inconclusive

Results for O=C(N/N=C/c1cccnc1)c1cccc(Cl)c1 ?
Rab9 promoter act: inactive; FLuc counter: inconclusive; ELG1 genotox: inactive; NPC1 promoter act: inactive; p53 reactivation: inactive

Results for CCOC(=O)CCNC(=O)N1CCCC(N2CCN(c3ccc(OC)cc3)CC2)C1 (stereo not given) ?
Rab9 promoter act: inactive; FLuc counter: inactive; ELG1 genotox: inactive; NPC1 promoter act: inactive; p53 reactivation: inactive

How did CCCN(CC(=O)Nc1ccccc1OC)C(=O)c1nc2nc(C)ccn2n1 do in these assays?
ELG1 genotox: inactive; p53 reactivation: inactive

How did Cc1ccc(-c2csc(-c3ccncc3)n2)cc1 do in these assays?
Rab9 promoter act: 4µM; FLuc counter: 11µM; ELG1 genotox: inconclusive; SMN2 splice up: inconclusive; NPC1 promoter act: inconclusive; p53 reactivation: inactive

Results for COCc1nc(-c2ccc(-c3ccc(C)cc3)nc2OC)no1 ?
Rab9 promoter act: inconclusive; FLuc counter: 17µM; ELG1 genotox: inactive; SMN2 splice up: inactive; NPC1 promoter act: inactive; p53 reactivation: inactive

What do the screens show for `O=C(Cn1c(=O)n(Cc2ccccc2)c(=O)c2oc3ccccc3c21)Nc1ccc(Cl)cc1`?
FLuc counter: inactive

What do the screens show for `Cc1ccc(-c2cc(C(=O)NCc3ccccn3)no2)cc1`?
Rab9 promoter act: inconclusive; FLuc counter: 17µM; ELG1 genotox: 13µM; SMN2 splice up: 28µM; NPC1 promoter act: inconclusive; p53 reactivation: inconclusive

What do the screens show for `CN1C=C/C(=C\c2cc[n+](C)c3ccccc23)c2ccccc21`?
Rab9 promoter act: inactive; FLuc counter: 16.9µM; ELG1 genotox: inactive; SMN2 splice up: inactive; NPC1 promoter act: inactive; p53 reactivation: inactive
